Source: PubChem BioAssay AID624296 (National Center for Advancing Translational Sciences (NCATS), 2012)
Screen size: about 350,000 compounds; about 9,900 (2.8%) were called active. Inconclusive results (about 15%) are left out. The sample holds actives, similar compounds and a random draw of the others, so the mix is not that of the screen. A number with no mark means an inactive call. The call rests on the fitted dose curve; in most records, active means well fitted activation curve with a large enough effect; inconclusive means small, poorly fitted or top-dose-only effect; inactive means no such curve, though single readings can be large or run the other way.

Assay: A quantitative high throughput screen for small molecules that induce DNA re-replication in MCF 10a normal breast cells. Further: nearly all actives have a fitted effect of over 50% in size. On activity, positive = re-replication: % of control where 0% means no effect.
Details: MCF 10A DNA re-replication, Hoechst nuclear intensity, 48 h; series mostly up to 46.1 µM; activity, positive = re-replication: at the top concentration
Description: H Molecular Libraries Probe Production Network [MLPCN]
NIH Chemical Genomics Center [NCGC]
Assay Provider: Melvin DePamphilis, NICHD, NIH
Eukaryotic cells normally restrict genome duplication to once per cell division. When this process is aberrant, DNA re-replication occurs when cells reinitiate DNA replication before the first round of replication is complete. DNA re-replication induces the DNA damage response, arrests cell proliferation, and triggers apoptosis. The cell cycle components cyclin A, Cdt-1, Cdc6 and geminin are critical regulators of this process and their misregulation results in DNA re-replication in normal and cancer cells. To identify compounds that induce re-replication in normal cells, an image-based assay was used to measure DNA content of nuclei, as detected by the fluorescent DNA binding dye, Hoechst. Cell nuclei were imaged by a fluorescence scanning plate imager and compounds that induce DNA re-replication were identified by the increase of nuclei with elevated fluorescence intensity
For screening, 250 cells in 5 uL/well were dispensed into black clear 1536-well plates (Aurora) using a solenoid-based dispenser. Following transfer of 23 nL compound or DMSO vehicle by a pin tool, the plates were incubated 48 hr at 37 C and 5% CO2. After addition of 1 uL/well Hoescht stain, the plates were incubated 40 min at 37 C, 5% CO2 and total intensity of fluorescent objects (nuclei) were enumerated by an Acumen Explorer Ex3 (TTP LabTech) fluorescence scanning plate imager (405 nm excitation, 500-530 nm emission).
Keywords: NIH Roadmap, MLPCN, MLI, MLSMR, qHTS, NCGC, DNA replication, cancer
Potency means the concentration at half of the fitted maximal effect.

Structure (SMILES)	Potency	activity, positive = re-replication
Cc1cc(C)c2c(c1)NP(=S)(c1ccccc1)N2 (stereo not given)	–	0.425%
CC(=O)OC1C([N+]2(C)CCCCC2)C[C@H]2C3CC[C@H]4C[C@H](OC(C)=O)C([N+]5(C)CCCCC5)CC4(C)C3CCC12C (stereo not given in full)	–	-4.37%
C[C@]12CCC3C(CC[C@H]4[C@H](O)[C@H](O)CC[C@]34C)C1CCC2=O (stereo not given in full)	–	-8.95%
CCNC[C@H](O)c1cccc(O)c1	–	2.78% [at 20.6 µM]
O=c1[nH]c(CN2CC=C(c3ccccc3)CC2)nc2scc(-c3cccs3)c12	25.9 µM (active)	–
Cc1ncc(CC(=O)n2cc(C(=O)c3cc(Cl)ccc3O)cn2)s1	10 µM (active)	–
CCOc1ccc(CN(CCCl)CCCl)cc1C(=O)OC	–	27.9%
c1ccc(C(CN2CCCCC2)c2ccccc2)cc1	–	0.205%
C=C(C)C1(CCCC)C(=O)NC(=S)NC1=O	–	-1.56%
CCOC(=O)c1c(N)n(Cc2ccccc2)c2nc3ccccc3nc12	–	-4.73%
CCC(=O)c1ccc(OCC(=O)N2CCN(CC(=O)Nc3ccc(C)cc3)CC2)cc1	–	-12.2%
CCC(=O)OC(Cc1ccccc1)(c1ccccc1)C(C)CN(C)C (stereo not given)	–	1.9%
CCNc1nc2[nH]c(=O)c3c(c2s1)OC(N)=C(C#N)C3c1cccs1 (stereo not given)	–	-7.38%
NC(=O)Cn1cc(C(=O)c2ccccc2F)c2ccccc21	0.58 µM (active)	–
CC1CCCN1CCC(C(N)=O)(c1ccccc1)c1ccccc1 (stereo not given)	–	-16.2%
Cn1cc(C(=O)OCC(=O)N2CCCC2)c2ccccc21	–	-5.31%
CCOC(=O)c1c(N)n(CCN2CCOCC2)c2nc3ccccc3nc12	–	5.89%
C[C@@H]1C[C@@H]2O[C@H]2/C=C\C=C\C(=O)Cc2c(Cl)c(O)cc(O)c2C(=O)O1	9.2 µM (active)	–
O=C(N/N=C/c1ccc([N+](=O)[O-])o1)c1cc([N+](=O)[O-])cc([N+](=O)[O-])c1O	–	-1.45%
C=CCN1CCC23c4c5ccc(O)c4O[C@H]2C(=O)CC[C@@]3(O)C1C5 (stereo not given in full)	–	4.94%
COc1cc(OC)cc(C2(C#N)CCN(C)CC2)c1	–	-5.67%
COc1cc(-n2c(=S)[nH]c3ccc(C)cc3c2=O)c(Cl)cc1Cl	13 µM (active)	–
Brc1cc(Br)c(Oc2cc(Br)c(Br)cc2Br)cc1Br	14.6 µM (active)	–
CN=C(NC#N)NCCSCc1nc[nH]c1C	inactive	–

Structure (SMILES)	Potency	activity, positive = re-replication
CN(C)CC1Oc2ccccc2OC1(O)c1ccccc1 (stereo not given)	2.59 µM (active)	–
Oc1ccc2c3c1OC1[C@H](O)CC[C@@]4(O)[C@@H](C2)N(CC2CC2)CC[C@]314 (stereo not given in full)	inactive	–
CCC1(CC(C)c2ccccc2)C(=O)NC(=O)NC1=O (stereo not given)	–	-24%
COc1ccc(C2CC(c3cccs3)=NN2c2nc(C)c(C(C)=O)s2)cc1OC (stereo not given)	3.26 µM (active)	–
CN1CCCC(=C(c2cccs2)c2cccs2)C1	–	13.4%
COc1c(O)ccc2c1-c1c3c(cc4c1C(C2)N(C)CC4)OCO3 (stereo not given)	–	2.18%
Cc1nc2ccccc2c(=O)n1-c1ccc(Cl)cc1Cl	–	7.11%
c1ccc2sc(SNC3CCCCC3)nc2c1	–	0.201%
C[C@]12CCCCC1=CC(=O)C1C2CC[C@@]2(C)C1C[C@@H](F)[C@@H]2O (stereo not given in full)	–	4.37%
COc1ccc2c3c1O[C@H]1C[C@@H](O)C=C[C@@]31CCN(C)C2	inactive	–
Nc1ccc(Cc2ccc(N)c(Cl)c2)cc1Cl	–	9.77%
CC[N+]1(CCOC(=O)C(O)(c2ccccc2)c2ccccc2)CCCCC1	–	-0.489%
CCOC(=O)C1(c2ccccc2)CCN(CC(O)c2ccc(NC(C)=O)cc2)CC1 (stereo not given)	–	-0.895%
Cc1cc(-c2ccc(N)c(C)c2)ccc1N	–	1.97%
N#CC1=C(N)Oc2c(c(=O)oc3ccccc23)C1c1ccccc1OC(=O)c1cccs1 (stereo not given)	20.6 µM (active)	–
Cc1cccc([C@H](C)c2cnc[nH]2)c1C	–	-1.12%
C/C(=N/O)c1ccc2ccc3ccccc3c2c1	25.9 µM (active)	–
CCOC(=O)CC(SP1(=S)OCC2(CCCCO2)C(C2CCCCO2)O1)C(=O)OCC (stereo not given)	–	5.67%
C[C@]12CCC3C(CC[C@H]4[C@H](O)[C@H](O)CC[C@]34C)C1CC[C@@H]2O (stereo not given in full)	–	4.54%
O=c1c2ccccc2nc(/C=C/c2ccco2)n1-c1ccccc1O	23.1 µM (active)	–
O=C1NC(=O)C(CCOc2ccccc2)(CCc2ccccc2)C(=O)N1	–	16.8%
O=C1NC(=O)C(Cc2ccccc2)C(=O)N1	–	7.99%
C/C(CCc1c[nH]c2ccccc12)=N\O	–	-0.423%
CC1C(=O)OC2CCN3CC=C(COC(=O)C(C)(O)C1(C)O)C23 (stereo not given)	–	-2.57%

Structure (SMILES)	Potency	activity, positive = re-replication
Cc1cc2ccccn2c1C(C[N+](=O)[O-])c1c(F)cccc1Cl (stereo not given)	3.26 µM (active)	–
N#Cc1ccc(Cn2cc(C(=O)c3ccco3)c3ccccc32)cc1	–	9.12%
Cc1ncsc1CCCl	–	-2.7%
CC(=O)C1(O)CCC2C3CCC4=C(Cl)C(=O)CCC4(C)C3CCC21C (stereo not given)	–	-1.71%
COc1cc(Cn2c(N)c(C(=O)NCc3ccco3)c3nc4ccccc4nc32)cc(OC)c1OC	2.31 µM (active)	–
O=c1c2ccccc2nc(-c2ccco2)n1-c1ccc(Br)cn1	–	28.7%
c1cc2c(cc1C1OCC3C(c4ccc5c(c4)OCO5)OCC13)OCO2 (stereo not given)	–	-0.791%
CCN1C(=O)NC(=O)C2(CCCC2)C1=O	–	1.74%
CC1CNCCN1c1ccc(Cl)cc1 (stereo not given)	–	2.88%
COc1ccc2cc1Oc1ccc(cc1)C[C@H]1c3cc(c(OC)cc3CCN1C)Oc1c(O)c(OC)cc3c1[C@H](C2)N(C)CC3	20.6 µM (active)	–
COC(=O)[C@@H]1C(OC(=O)c2ccccc2)CC2CCC1N2C (stereo not given in full)	–	-11.5%
C[C@]12CC[C@H](O)CC1=C([N+](=O)[O-])CC1C2CC[C@@]2(C)C1CC[C@@H]2O (stereo not given in full)	–	-1.74%
CNC(C)[C@@H](O)c1ccccc1 (stereo not given in full)	–	4.33%
CNCC[C@H](Oc1ccc(C(F)(F)F)cc1)c1ccccc1	–	-31.5%
O=[N+]([O-])c1cnc2ccc3ccccc3c2c1	–	1.89%
CCC1(c2ccccc2)C(=O)NC(=O)N(C)C1=O (stereo not given)	–	-1.92%
CCc1ccc(OCC(=O)N2CCN(CC(=O)Nc3ccccc3Cl)CC2)cc1	–	9.38%
CC(CC(C#N)(c1ccccc1)c1ccccc1)N1CCCCC1 (stereo not given)	–	1.98%
COC1=C[C@@H]2[C@@H]3Cc4ccc(OC)c(O)c4[C@]2(CCN3C)CC1=O	–	-6.99%
COc1ccc2c(c1)NP(=S)(c1ccccc1)N2 (stereo not given)	–	0.0619%
CC1([N+](=O)[O-])COP(=O)(Nc2ccc(F)cc2)OC1 (stereo not given)	–	0.716%
CC[C@]1(C(=O)OC)[C@H]2C(=O)N(Cc3ccccc3)C(=O)[C@H]2[C@H]2CN=C(SCc3ccc(C#N)cc3)N21	–	5.65%
